Measurements from PubChem BioAssay (NCATS).
Inconclusive results are not listed. Activity calls are given as the source filed them. Calls come from the whole dose curve; as a rule, active = well fitted curve in the direction sought with a large enough effect; inconclusive = small, poorly fitted or top-dose-only effect, or another doubt; inactive = no such curve, though single readings can be large; an effect the other way counts as inactive or inconclusive.

Key:
[1] = qHTS of pediatric cancer cell lines to identify multiple opportunities for drug repurposing: Primary screen for LAN-5 cells (AID 1347100); note: potency is the fitted concentration of half-maximal effect
Outline: (§1)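 Cells (500-1,000/well) rested 5 h, then received compounds for 48 h; metabolically active cells were measured by CellTiter-Glo luminescence. Final concentrations spanned up to 46 µM (MIPE, 11-point) or 0.59 nM-46 µM (NPC, 8-point) in primary screens, 11-point in follow-ups.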

[2] = qHTS of pediatric cancer cell lines to identify multiple opportunities for drug repurposing: Primary screen for Rh18 cells (AID 1347102); note: nearly all actives have a fitted effect of over 65% in size; note: potency is the fitted concentration of half-maximal effect
Outline: as §1

[3] = qHTS of pediatric cancer cell lines to identify multiple opportunities for drug repurposing: Primary screen for OHS-50 cells (AID 1347103); note: nearly all actives have a fitted effect of over 40% in size; note: potency is the fitted concentration of half-maximal effect
Outline: as §1

[4] = qHTS of pediatric cancer cell lines to identify multiple opportunities for drug repurposing: Primary screen for MG 63 (6-TG R) cells (AID 1347105); note: nearly all actives have a fitted effect of over 50% in size
Outline: (§2)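 Quantitative HTS format: each compound titrated (MIPE 11 points from 0.78 nM, NPC 8 points from 0.59 nM) onto cells plated 5 hours earlier. After 48 h at 37 degrees C, CellTiter-Glo luminescence was recorded.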

[5] = qHTS of pediatric cancer cell lines to identify multiple opportunities for drug repurposing: Primary screen for Rh30 cells (AID 1347107); note: nearly all actives have a fitted effect of over 75% in size; note: potency is the fitted concentration of half-maximal effect
Outline: as §1

[6] = qHTS of pediatric cancer cell lines to identify multiple opportunities for drug repurposing: Primary screen for Rh41 cells (AID 1347108); note: nearly all actives have a fitted effect of over 70% in size; note: potency is the fitted concentration of half-maximal effect
Outline: as §2

[7] = qHTS of pediatric cancer cell lines to identify multiple opportunities for drug repurposing: Confirmatory screen for A673 cells (AID 1347110);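 note: cells exposed to compound for 48 h before the viability read; nearly all actives have a fitted effect of over 65% in size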; note: potency is the fitted concentration of half-maximal effect
Outline: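 A673 cells seeded at 500-1,000 cells/well, rested 5 h, then dosed; primary MIPE 11-point (0.78 nM to 46 µM), NPC (0.59 nM to 46 µM); confirmatory 11-point. CellTiter-Glo luminescence after 48 h.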

[8] = qHTS of pediatric cancer cell lines to identify multiple opportunities for drug repurposing: Confirmatory screen for SK-N-MC cells (AID 1347111);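 note: cells exposed to compound for 48 h before the readout; nearly all actives have a fitted effect of over 70% in size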; note: potency is the fitted concentration of half-maximal effect
Outline: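 Seed 500-1,000 cells/well; rest 5 h at 37 degrees C. Pin-transfer compounds, 11-point titration. Incubate 48 h. Add CellTiter-Glo, 15 min RT, read luminescence.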

[9] = qHTS of pediatric cancer cell lines to identify multiple opportunities for drug repurposing: Confirmatory screen for DAOY cells (AID 1347114); note: nearly all actives have a fitted effect of over 65% in size; note: potency is the fitted concentration of half-maximal effect
Outline: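 Viability measured as metabolically active cells via CellTiter-Glo luminescence following 48 hours of compound exposure, 11-point dilutions in confirmatory testing. 500-1,000 cells/well plated 5 hours before dosing; controls were DMSO and 2.3 µM bortezomib.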

[10] = qHTS of pediatric cancer cell lines to identify multiple opportunities for drug repurposing: Confirmatory screen for NB-EBc1 cells (AID 1347115);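 note: cells exposed to compound for 48 h before the viability read; nearly all actives have a fitted effect of over 45% in size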; note: potency is the fitted concentration of half-maximal effect
Outline: as §1

[11] = qHTS of pediatric cancer cell lines to identify multiple opportunities for drug repurposing: Confirmatory screen for BT-37 cells (AID 1347117); note: nearly all actives have a fitted effect of over 55% in size; note: potency is the fitted concentration of half-maximal effect
Outline: as §1

[12] = qHTS of pediatric cancer cell lines to identify multiple opportunities for drug repurposing: Confirmatory screen for MG 63 (6-TG R) cells (AID 1347119); note: nearly all actives have a fitted effect of over 55% in size; note: potency is the fitted concentration of half-maximal effect
Outline: as §1

[13] = qHTS of pediatric cancer cell lines to identify multiple opportunities for drug repurposing: Primary screen for BT-12 cells (AID 1347101); note: nearly all actives have a fitted effect of over 25% in size
Outline: as §1

[14] = qHTS of pediatric cancer cell lines to identify multiple opportunities for drug repurposing: Primary screen for control Hh wild type fibroblast cells (AID 1347106);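 note: series mostly up to about 46 µM; a drop in luminescence marks cytotoxicity and a rise apparent proliferation; nearly all actives have a fitted effect of over 55% in size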
Outline: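 Cells (500-1,000/well) in growth media were settled 5 h at 37 degrees C, then given compounds for 48 h. Viability was read as CellTiter-Glo luminescence. Primary runs used MIPE at 11 points (0.78 nM-46 µM) and NPC at 8 points (0.59 nM-46 µM); follow-ups used 11 points.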

[15] = qHTS of pediatric cancer cell lines to identify multiple opportunities for drug repurposing: Primary screen for RD cells (AID 1347104); note: nearly all actives have a fitted effect of over 55% in size; note: potency is the fitted concentration of half-maximal effect
Outline: as §2

[16] = qHTS of pediatric cancer cell lines to identify multiple opportunities for drug repurposing: Confirmatory screen for NB1643 cells (AID 1347109); note: nearly all actives have a fitted effect of over 45% in size; note: potency is the fitted concentration of half-maximal effect
Outline: as §1

[17] = qHTS of pediatric cancer cell lines to identify multiple opportunities for drug repurposing: Confirmatory screen for TC32 cells (AID 1347118);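 note: cells exposed to compound for 48 h before the read; nearly all actives have a fitted effect of over 65% in size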; note: potency is the fitted concentration of half-maximal effect
Outline: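 qHTS, TC32, 48 h drug treatment, CellTiter-Glo luminescence as a proxy for metabolically active cells; primary top concentration 46 µM (MIPE 11-pt, NPC 8-pt); confirmatory 11-pt.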

[18] = qHTS of pediatric cancer cell lines to identify multiple opportunities for drug repurposing: Confirmatory screen for LAN-5 cells (AID 1347113); note: nearly all actives have a fitted effect of over 65% in size; note: potency is the fitted concentration of half-maximal effect
Outline: as §1

[19] = qHTS of pediatric cancer cell lines to identify multiple opportunities for drug repurposing: Confirmatory screen for control Hh wild type fibroblast cells (AID 1347121); note: nearly all actives have a fitted effect of over 70% in size
Outline: as §1

[20] = qHTS of pediatric cancer cell lines to identify multiple opportunities for drug repurposing: Confirmatory screen for BT-12 cells (AID 1347112); note: nearly all actives have a fitted effect of over 55% in size
Outline: as §1

Measured: Potency

CC1CNc2c(cccc2S(=O)(=O)N[C@@H](CCCN=C(N)N)C(=O)N2CC[C@@H](C)C[C@@H]2C(=O)O)C1 (stereo not given in full)
active: [1] 9.35 µM | [8] 20.8 µM
inactive: [2] | [3] | [4] | [5] | [6] | [7] | [9] | [10] | [11] | [12]

COc1cc2ncn(-c3cc(OCc4ccccc4S(C)(=O)=O)c(C#N)s3)c2cc1OC
inactive: [1] | [13] | [4] | [6]

CN1CCN(c2cccc(Nc3nc4c(-c5ccc(S(C)(=O)=O)cc5)cccn4n3)c2)CC1
inactive: [14]
active: [1] 13.2 µM | [2] 18.7 µM | [3] 7.69 µM | [6] 18.7 µM

Cc1cc(NC(=O)Nc2ccc(N(C)C)cc2)c2cc(F)cc(F)c2n1
inactive: [1] | [2] | [15] | [4] | [14] | [5] | [6]

COc1cc(F)c(C(C)C)cc1-c1ccc(C(F)(F)F)cc1CN1C(=O)O[C@H](c2cc(C(F)(F)F)cc(C(F)(F)F)c2)[C@@H]1C
active: [1] 18.7 µM
inactive: [2] | [15] | [4] | [14] | [5] | [6]

COC(=O)N1CCN(Cc2cccc(NC(=O)Nc3ccc(C)nc3)c2F)CC1
inactive: [1] | [2] | [15] | [4] | [14]

CSc1cccc(Nc2ncc3cc(-c4c(Cl)cccc4Cl)c(=O)n(C)c3n2)c1
active: [1] 0.372 µM | [6] 0.743 µM | [16] 2930 nM | [7] 2.08 µM | [8] 2.61 µM | [9] 1.17 µM | [10] 2.08 µM | [11] 4.14 µM | [17] 2.93 µM | [12] 1.85 µM
inactive: [13] | [14] | [5]

COc1cc2c(cc1OC)[C@@H]1Cc3ccc(OC)c(OC)c3CN1CC2
inactive: [2] | [3] | [15] | [4] | [14] | [5] | [7]
active: [1] 10.5 µM

O=C1NC(=O)C(=Cc2ccc(-c3ccc(F)cc3O)o2)S1
inactive: [1] | [2] | [14] | [6]
active: [3] 1.72 µM

c1cc(OCCN2CCCCC2)cc(-c2n[nH]c3ccc(-c4ncn[nH]4)cc23)c1
active: [1] 14.8 µM | [3] 6.85 µM
inactive: [2] | [15] | [4] | [14] | [5] | [6]

CCNC(=O)c1noc(-c2cc(C(C)C)c(O)cc2O)c1-c1ccc(CN2CCOCC2)cc1
active: [1] 0.105 µM | [2] 0.0935 µM | [3] 0.153 µM | [15] 0.235 µM | [6] 0.148 µM | [16] 73.7 nM | [7] 0.0522 µM | [8] 0.0827 µM | [18] 52.2 nM | [10] 0.293 µM | [11] 0.0827 µM | [17] 0.0827 µM | [12] 0.147 µM

CCC(c1ccc(O)cc1)C(CC)c1ccc(O)cc1 (stereo not given)
active: [3] 27.3 µM | [8] 9.27 µM | [11] 10.4 µM | [17] 3.69 µM | [12] 8.27 µM
inactive: [1] | [2] | [14] | [5] | [6] | [7]

C=CC[N+]1([C@H]2C[C@H]3[C@@H]4CC[C@H]5C[C@H](O)[C@@H](N6CCOCC6)C[C@]5(C)[C@@H]4CC[C@]3(C)[C@H]2OC(C)=O)CCCC1
inactive: [1] | [2] | [3] | [4] | [14]

CN1CCc2c(n(Cc3ccc(C(=O)NO)cc3)c3ccccc23)C1
active: [1] 16.6 µM | [2] 18.7 µM | [3] 21.7 µM | [6] 11.8 µM
inactive: [14] | [5]

Fc1ccc(C(c2ccc(F)cc2)N2CCN(CC=Cc3ccccc3)CC2)cc1
inactive: [1] | [2] | [3] | [4] | [14] | [5]

COc1cc2ncnc(Nc3cc(Br)c(O)c(Br)c3)c2cc1OC
active: [1] 16.6 µM | [3] 27.3 µM | [15] 0.935 µM
inactive: [2] | [14] | [5] | [10] | [12] | [19]

CN(C)CC[C@H](CSc1ccccc1)Nc1ccc(S(=O)(=O)NC(=O)c2ccc(N3CCN(Cc4ccccc4-c4ccc(Cl)cc4)CC3)cc2)cc1[N+](=O)[O-]
inactive: [14]
active: [1] 0.0209 µM | [2] 0.187 µM | [3] 6.85 µM | [15] 5.9 µM | [5] 11.8 µM | [6] 11.8 µM | [16] 414 nM | [7] 14.7 µM | [8] 3.69 µM | [18] 414 nM | [9] 16.5 µM | [10] 8.27 µM | [17] 20.8 µM | [12] 1.47 µM

NCc1c[nH]c(=S)n1[C@H]1CCc2c(F)cc(F)cc2C1
active: [1] 23.5 µM | [2] 16.6 µM | [15] 33.2 µM

CC1=C(CC(=O)O)c2cc(F)ccc2C1=Cc1ccc(S(C)=O)cc1 (stereo not given)
active: [1] 26.4 µM
not listed: [2] | [3] | [4] | [6] | [14] | [15] | [19]
inactive: all other assays above
